DT40 TDP1 CPT: growth inhibition of DT40 Tdp1-/-;hTDP1 cells with camptothecin (screen for TDP1 inhibitors); AID 686979; hit rate 12% among 420,000; Potency, µM (top dose mostly 46.2 µM), actives largely listed as inhibitors; chicken DT40 Tdp1-/-;hTDP1 cells + 20 nM CPT, ATP luminescence, 48 h; note: nearly all actives have a fitted effect of over 55% in size
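Chicken DT40 Tdp1-/- cells complemented with human TDP1, 400 cells/well, exposed to compounds plus 20 nM camptothecin for at least 48 h at 37 C; viability read as ATP content by CellTiter-Glo luminescence.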
DT40 TDP1 no CPT: qHTS for Inhibitors of human tyrosyl-DNA phosphodiesterase 1 (TDP1): qHTS in cells in absence of CPT. DT40 Tdp1-/- hTDP1 cells, no CPT, ATP luminescence, 48 h. Potency, µM (titrated, usually from 46.2 µM), most hits filed as inhibitors. hit rate 15% among 420,000; note: nearly all actives have a fitted effect of over 55% in size
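Camptothecin absent (DMSO only). Human TDP1-complemented DT40 knockout cells, 400 cells/well, 37 °C for minimum 48 hr; ATP measured via CellTiter-Glo, 30 min dark incubation, luminescence.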
TDP1 inh: TDP1 (human) enzyme inhibition; Q9NUW8; recombinant TDP1, AlphaScreen DNA substrate cleavage; Potency, µM (titrated, usually from 130 µM), hits mostly inhibitors; hit rate 0.28% among 350,000; AID 485290; note: nearly all actives have a fitted effect of over 40% in size
Target sequence (Q9NUW8 whole entry, looked up): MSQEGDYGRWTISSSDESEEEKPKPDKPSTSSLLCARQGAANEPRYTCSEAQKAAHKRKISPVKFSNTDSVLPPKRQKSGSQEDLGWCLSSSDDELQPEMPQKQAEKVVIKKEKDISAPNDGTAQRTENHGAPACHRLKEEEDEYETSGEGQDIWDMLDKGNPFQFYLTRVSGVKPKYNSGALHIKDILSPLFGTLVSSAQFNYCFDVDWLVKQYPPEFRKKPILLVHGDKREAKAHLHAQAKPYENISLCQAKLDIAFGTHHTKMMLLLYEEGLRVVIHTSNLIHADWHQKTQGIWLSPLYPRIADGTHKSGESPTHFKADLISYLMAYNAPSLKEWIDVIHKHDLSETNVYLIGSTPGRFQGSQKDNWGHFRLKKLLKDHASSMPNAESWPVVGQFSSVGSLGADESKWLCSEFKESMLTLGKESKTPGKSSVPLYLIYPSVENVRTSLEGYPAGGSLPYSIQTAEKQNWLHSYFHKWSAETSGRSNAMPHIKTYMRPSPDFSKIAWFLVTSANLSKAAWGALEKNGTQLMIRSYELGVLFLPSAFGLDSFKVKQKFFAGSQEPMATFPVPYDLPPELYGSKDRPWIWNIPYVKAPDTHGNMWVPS
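Enzyme-compound mixtures sat 15 min at room temperature, followed by a 5 min reaction with 15 nM final substrate and 10 min with AlphaScreen beads. Recombinant human Tdp1 was used at 1 nM final.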
PLK1 PBD inh: PLK1 (human) polo-box domain binding inhibition; P53350; Plk1 PBD binding of FITC phosphopeptide, fluorescence polarization; Potency, µM, usual class: inhibitors; hit rate 2.8% among 360,000; AID 720504; note: series mostly up to about 57 µM; nearly all actives have a fitted effect of over 65% in size
KAT2A inh: GCN5L2 (KAT2A) acetyltransferase inhibition; Q92830; GCN5L2 HAT assay, ThioGlo1 CoA-SH fluorescence; Potency, µM (highest dose often 58.9 µM), actives largely listed as inhibitors; hit rate 0.21% among 390,000; AID 504327
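GCN5L2 (20 nM) in 50mM HEPES pH 7.5, 0.1mM EDTA, 0.01% Tween-20 preincubated 15 min with compounds at room temperature. Reaction started with H3(1-25) 75uM, acetyl-CoA 70uM, ThioGlo1 50uM; CoA-thiol fluorescence (Ex340/Em540) read at 0 and 20 min.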
VDR inh: vitamin D3 receptor (human) inhibition | P11473 | VDR-SRC2-3 peptide fluorescence polarization, 2 h | Potency, µM, hits mostly inhibitors | hit rate 0.93% among 400,000 | AID 504847
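Signal is fluorescence polarization, reporting how far test compounds block the interaction of VDR with the SRC2-3 coregulator peptide after a 2 h room-temperature incubation.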
Each line names hits and unclear results; the compound was inactive in the other large screens; ! = not active in a repeat. Hits are enriched below; roughly 18% of the tested compounds scored in any of these assays. Calls come from the whole dose curve; as a rule, active = well fitted curve in the direction sought with a large enough effect; inconclusive = small, poorly fitted or top-dose-only effect, or another doubt; inactive = no such curve, though single readings can be large; an effect the other way counts as inactive or inconclusive.

C/C(=N\NC(=O)C1COc2ccccc2O1)c1ccccn1 (stereo not drawn)	DT40 TDP1 CPT 5.8µM, DT40 TDP1 no CPT 2.9µM
O=C(CCSCc1cccc(F)c1)NCc1ccc(F)cc1	DT40 TDP1 CPT inconclusive, DT40 TDP1 no CPT 18.4µM, PLK1 PBD inh 7.52µM, VDR inh inconclusive (no result: TDP1 inh)
CCN1CCN(CCCNC(=O)c2ccc3c(Cl)c4c(nc3c2)CCCC4)CC1	DT40 TDP1 CPT inconclusive, DT40 TDP1 no CPT 18µM
CC(=O)Oc1c(-c2ccco2)oc2ccccc2c1=O	none
CCOC(=O)c1cnn(-c2ccc(C(=O)Nc3ccc(C(C)=O)cc3)cc2)c1N	none (no result: PLK1 PBD inh)
COc1cc2nc(N(C)C)c(CNCc3nonc3C)cc2c(OC)c1OC	none (no result: TDP1 inh, PLK1 PBD inh, KAT2A inh, VDR inh)
CCC/C=C(\CCC)C(NC(=O)OCC(C)C)c1ccccc1 (stereo not drawn)	none (no result: DT40 TDP1 CPT, DT40 TDP1 no CPT, PLK1 PBD inh, KAT2A inh, VDR inh)
O=C(/C=C/c1ccccc1)N(c1ccccn1)C1CCCCC1	DT40 TDP1 CPT inconclusive, DT40 TDP1 no CPT inconclusive
Cc1cc(C)cc(-n2ncc3c2CCCC3NC(=O)c2cc(C)oc2C)c1 (stereo not drawn)	DT40 TDP1 CPT inconclusive, DT40 TDP1 no CPT 23µM
CCN(c1ccccc1)S(=O)(=O)c1ccc(Cl)c(NC(=O)COC(=O)c2ccc(Cl)c(N)c2)c1	DT40 TDP1 no CPT inconclusive
CC/C=C\C/C=C\C/C=C\C/C=C\C/C=C\C/C=C\CCC(=O)NCCCC(=O)O	none (no result: DT40 TDP1 CPT, DT40 TDP1 no CPT, PLK1 PBD inh, KAT2A inh)
Cc1nn(C)c(Oc2cccc(Cl)c2)c1C#N	DT40 TDP1 CPT inconclusive, DT40 TDP1 no CPT 23µM, PLK1 PBD inh 8.4µM, VDR inh inconclusive
Cc1ccc(S(=O)(=O)N(C)C[C@@H]2Oc3ccc(NC(=O)CCC(F)(F)F)cc3CC(=O)N([C@@H](C)CO)C[C@@H]2C)cc1	DT40 TDP1 CPT 4.11µM, DT40 TDP1 no CPT 5.8µM
Cc1ccc(OCC(=O)Nc2ccc3nn(-c4ccc(C)cc4)nc3c2)cc1	none (no result: PLK1 PBD inh)
COc1ccc(CCNC(=O)CC2SC(N)=NC2=O)cc1OC (stereo not drawn)	DT40 TDP1 CPT inconclusive, PLK1 PBD inh 21µM, VDR inh inconclusive
COc1cccc2c(C)cc3nnc(SCC(=O)Nc4ccc(C)cc4)n3c12	DT40 TDP1 CPT inconclusive, DT40 TDP1 no CPT inconclusive (no result: PLK1 PBD inh)
O=C(COC(=O)c1ccccc1NCCO)Nc1cccc(S(=O)(=O)NC2=NCCCCC2)c1	none
CC1(C(=O)NCc2ccc(F)c(F)c2)Cc2c(-c3cccc(C(N)=O)c3)ccnc2O1 (stereo not drawn)	DT40 TDP1 CPT inconclusive, DT40 TDP1 no CPT inconclusive (no result: TDP1 inh, KAT2A inh, VDR inh)
CCC(C)NC(=O)C1CCC(CNS(=O)(=O)c2ccc3c(c2)CC(C)N3C(C)=O)CC1 (stereo not drawn)	DT40 TDP1 CPT inconclusive, PLK1 PBD inh 24µM, VDR inh inconclusive
O=C(CN1CCC(Cc2ccccc2)CC1)N1CCc2ccccc2C1	DT40 TDP1 CPT inconclusive, DT40 TDP1 no CPT inconclusive, PLK1 PBD inh 27µM
COc1cc(C2C3=C(COC3=O)OC(C)(C)Oc3cc4c(cc32)OCO4)cc(OC)c1OC (stereo not drawn)	DT40 TDP1 CPT 1µM, DT40 TDP1 no CPT 0.73µM (no result: TDP1 inh, KAT2A inh)
COc1ccc(CCNC(=O)Cc2ccc(OC)c(OC)c2)cc1OC	DT40 TDP1 CPT inconclusive, DT40 TDP1 no CPT inconclusive
COc1cc2oc(=O)cc(-c3ccc(-c4ccc(C(F)(F)F)cc4)cc3)c2c(OC)c1OC	DT40 TDP1 CPT inconclusive, DT40 TDP1 no CPT inconclusive
O=C(CN1CCN(S(=O)(=O)c2ccc3c(c2)OCCCO3)CC1)N1CCc2ccccc21	DT40 TDP1 CPT inconclusive, DT40 TDP1 no CPT inconclusive (no result: TDP1 inh, KAT2A inh, VDR inh)
COc1cc(OC)c(C(=O)N(CCc2ccccc2)Cc2ccccc2)cc1OC	DT40 TDP1 CPT inconclusive, DT40 TDP1 no CPT inconclusive
CCCN1CC(CSC)C[C@H]2c3cccc4[nH]cc(c34)C[C@H]21 (stereo partly drawn)	none (no result: PLK1 PBD inh)
C[C@]12c3[nH]c4ccccc4c3CCN1C(=O)C(CC(=O)NCC13CC4CC(CC(C4)C1)C3)C[C@@H]2C(=O)N1CCCCC1 (stereo partly drawn)	DT40 TDP1 CPT 21µM, DT40 TDP1 no CPT 26µM, VDR inh inconclusive
Cc1ccc(Nc2nc(N)nc(CSC(=S)N3CCN(c4ccccc4)CC3)n2)cc1	DT40 TDP1 no CPT inconclusive
CCc1ccc(-n2c(SCc3c(C)noc3C)nnc2-c2ccncc2)cc1	DT40 TDP1 CPT 21µM, DT40 TDP1 no CPT inconclusive
CCOc1ccc(N2CC(C(=O)NCc3cccc(C)c3)CC2=O)cc1 (stereo not drawn)	DT40 TDP1 CPT inconclusive, DT40 TDP1 no CPT inconclusive, PLK1 PBD inh 6µM, KAT2A inh inconclusive
Cc1noc(C)c1S(=O)(=O)N(CC(=O)NCc1ccccc1Cl)c1ccc(C(C)C)cc1	DT40 TDP1 CPT inconclusive, DT40 TDP1 no CPT inconclusive (no result: PLK1 PBD inh)
